Our source for the Potency values is PubChem BioAssay (Tox21).

The structures appear in SMILES notation. Records with an inconclusive call do not appear. A call without a number means that no potency is given here. Activity calls are given as the source filed them. The call rests on the fitted dose curve.
Potency means the concentration at half of the fitted maximal effect.

Chain of Peroxisome proliferator-activated receptor delta (Homo sapiens) (Q03181 whole entry, looked up): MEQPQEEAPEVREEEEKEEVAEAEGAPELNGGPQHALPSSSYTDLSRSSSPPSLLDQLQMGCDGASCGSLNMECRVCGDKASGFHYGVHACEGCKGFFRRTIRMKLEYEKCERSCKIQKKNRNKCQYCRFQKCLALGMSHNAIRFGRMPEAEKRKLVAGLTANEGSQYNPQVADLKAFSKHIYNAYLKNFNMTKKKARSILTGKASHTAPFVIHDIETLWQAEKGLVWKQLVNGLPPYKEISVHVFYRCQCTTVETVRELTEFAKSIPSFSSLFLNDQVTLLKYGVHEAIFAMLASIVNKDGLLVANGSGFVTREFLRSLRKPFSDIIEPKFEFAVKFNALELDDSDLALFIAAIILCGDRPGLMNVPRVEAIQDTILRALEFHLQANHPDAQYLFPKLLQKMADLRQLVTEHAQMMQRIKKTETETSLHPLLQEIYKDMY

This test has as its target Peroxisome proliferator-activated receptor delta (Homo sapiens) (UniProt Q03181). Kind of test: qHTS assay to identify small molecule agonists of the peroxisome proliferator-activated receptor delta (PPARd) signaling pathway (AID 743212).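 Further: HEK293H cells with PPARd UAS beta-lactamase reporter GeneBLAzer system.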 Conditions: HEK293H PPARd-UAS-bla, beta-lactamase FRET ratio, 17 h; series mostly up to 62.6 µM. A digest of the protocol: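 A PPARd-bla HEK293H line with beta-lactamase under an Upstream Activator Sequence is treated with compounds at 37 C. Substrate loading for 2 h at room temperature precedes the fluorescence measurement.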
Background: qHTS replaces the single test concentration by a dilution series.
`Oc1cccc2cc3cccc(O)c3c(O)c12`: the Potency entry is “inactive”.

Consider `O=Cc1cc(O)ccc1Br`, for which the Potency entry is “inactive”.

As for `CSc1ccc(C(=O)c2[nH]c(=O)[nH]c2C)cc1`, the Potency entry was “inactive”.

On to `CCN(CCC#N)c1ccc(N=Nc2c(Cl)cc([N+](=O)[O-])cc2Cl)cc1`, for which the Potency entry was “inactive”.

In the case of `CO[Si](CCCNc1ccccc1)(OC)OC`, the Potency result is “inactive”.

Turning to `Cc1c(C)c2c(c(C)c1OC(=O)CCC(=O)O)CC[C@@](C)(CCC[C@H](C)CCC[C@H](C)CCCC(C)C)O2`, the Potency result was “inactive”.

Regarding `Cc1nc(-c2ccc3c(c2)CCN(CCC2CCC(NC(=O)/C=C/c4ccc(F)cc4)CC2)CC3)no1` (stereo unspecified), the Potency was 21.9 µM (active).

In the case of `Cc1cccc(CN2CCN(C(c3ccccc3)c3ccc(Cl)cc3)CC2)c1` (stereo unspecified), the Potency entry is “inactive”.

Regarding `CCCCCCCCCCCCCC[P+](CCCC)(CCCC)CCCC` (tested in a mixture with another compound), the Potency entry is “inactive”.

Take `Cc1cccc(S(=O)(=O)O)c1C`: the Potency entry was “inactive”.

`CCCCCCCCCCCCCCCC(=O)OC[C@H](O)[C@H]1OC(=O)C(O)=C1O`: the Potency was 49 µM (active).

As for `CNC(=O)c1ccccc1`, the Potency result is “inactive”.

Consider `CCCCN1CCCC[C@H]1C(=O)Nc1c(C)cccc1C`, for which the Potency result is “inactive”.

Take `O=C(O)c1ccc(Cl)c(Cl)c1`: the Potency result is “inactive”.

As to `O=C(O)c1cc(O)c2c(c1)C(=O)c1cccc(O)c1C2=O`, the Potency entry is “inactive”.

On to `OCCCCCCCCCCCCBr`, for which the Potency entry is “inactive”.
